The text below walks through data of PubChem BioAssay (NCATS).

Inconclusive results are not listed. Unmarked numbers belong to inactive results. Calls come from the whole dose curve; as a rule, active = well fitted inhibition curve with a large enough effect; inconclusive = small, poorly fitted or top-dose-only effect; inactive = flat fitted curve, though single readings scatter.
% is set by controls: 0 for no effect and ±100 for the full control effect.

Chain of Calcium and integrin-binding protein 1 (Homo sapiens) (Q99828 whole entry, looked up): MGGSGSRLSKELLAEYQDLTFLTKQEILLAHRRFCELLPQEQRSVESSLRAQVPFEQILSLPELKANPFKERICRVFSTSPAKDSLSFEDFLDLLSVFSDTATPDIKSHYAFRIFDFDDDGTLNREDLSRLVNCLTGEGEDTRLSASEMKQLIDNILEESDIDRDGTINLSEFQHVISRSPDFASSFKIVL

This assay addresses Calcium and integrin-binding protein 1 (Homo sapiens) (UniProt Q99828). Briefly: Primary qHTS for Identification of Calcium Integrin Binding Protein 1 (CIB1) Competitor (AID 1508620).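 Note: GST tagged CIB1 binding a fluorescein labelled alphaIIb integrin peptide tracer; top concentration of the series differs between compounds.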 The following applies: CIB1-GST / FITC-alphaIIb peptide fluorescence polarization; series mostly up to 114 µM; activity change, negative = inhibition: at the top concentration. An excerpt:
Assay Provider: Ulhas P. Naik, PhD Sidney Kimmel Medical College Thomas Jefferson University, Philadelphia, PA Primary function of platelets is to maintain hemostasis. At the site of vascular injury, platelets adhere to adhesive proteins such as collagen and von Willebrand factor. Adherent platelets are activated and generate soluble platelet agonists such as thrombin, ADP and thromboxane A2. Following exposure of circulating platelets to these agonists, results in platelet shape change, granule secretion and activation of platelet integrin alphaIIb-beta3. Ligand binding to activated integrin alphaIIb-beta3 triggers outside-in signaling, leading to platelet aggregation, stabilization of platelet plug, and clot retraction. Upon atherosclerotic plaque rupture also causes platelet plug formation, which underlies a number of cardiovascular diseases such as myocardial infraction and stroke. A number of anti-platelet drugs such as aspirin, clopidogrel, prasugrel, vorapaxar, and eptifibatide are currently available to prevent the thrombotic complications. However, these anti-platelet agents have several limitations including inherent variability in individual responses, developing resistance, and serious bleeding side effects. For these reasons they are not suitable for long-term protection. Based on the experiences with current anti-platelet drugs, it appears that the most useful therapeutic approach is to intersect the secondary responses such as integrin outside-in signaling or recruitment of platelets by TxA2 and secreted ADP. Compounds, which can largely preserve the primary hemostatic function of platelets but inhibit secondary response will be most desired therapeutic agents for treatment of cardiovascular disease. CIB1 is a calcium integrin binding protein, which specifically interact with the alphaIIb subunit of integrin alphaIIb-beta3. Binding of CIB1 to alphaIIb regulates the outside-in signaling in platelets, which is needed for thrombus stabilization and thrombus growth. […] Therefore, we propose that discovery of a small molecule that can prevent the association of CIB1 and alphaIIb-beta3 will be a potential anti-platelet agent that can block the thrombus formation without undue effect on hemostasis. Reference: [1] Naik MU, Nigam A, Manrai P, et al. CIB1 deficiency results in impaired thrombosis: the potential role of CIB1 in outside-in signaling through integrin alpha IIb beta 3. J Thromb Haemost.
PROTOCOL TABLES SEQUENCE No. (1, 2, 3, etc.); […] (e.g., Cells, Incubation, Reagent, etc.); VALUE and DESCRIPTION. 1; Reagent; 3 uL; Protein or buffer (4/3x) 2; Compound; 46 nL; Control inhibitor / compound library 3; Time; 15 min; Room temperature incubation 4; Reagent; 1 uL; Fluorescent labeled peptide (4x) 5; Time; 1000 rpm; Centrifuge 6; Time; 15 min; Room temperature incubation 7; Detection; Ex 480/ Em 540; ViewLux Fluorescence Read NOTES (numbers refer to sequence above) 1; Protein Mixture: C1B1-GST (final concentrations of 1 uM). […] 3; Room temperature incubation. 4; Fluorescent Labeled Peptide: FITC-aIIb (final concentration of 100 nM). Sequence of alphaIIb peptide: Acetyl-[…]-FITC (purity is 95.83%). 5; Centrifuge 1000 rpm (164 g) for 15 seconds. 6; Room temperature incubation. 7; ViewLux Fluorescent Polization Read: excitation = 480(20) / emission = 540(25) S and P; FITC Dichroic mirror.
Take `Clc1ccc([C@]23CNC[C@H]2C3)cc1Cl`: the “activity change, negative = inhibition” value was 2.01%.

For the compound `C[C@@H]1Cc2c(Cl)cc(C(=O)N[C@@H](Cc3ccccc3)C(=O)O)c(O)c2C(=O)O1`, the “activity change, negative = inhibition” value was 2.53% [at 57.7 µM].

`Fc1cc(F)c2c(c1)[C@H]1C=CC[C@H]1C(c1cccnc1)N2` (stereo not given in full): the “activity change, negative = inhibition” value is 3.18%.

On to `N#CC(O[C@@H]1O[C@H](CO)[C@@H](O)[C@H](O)[C@H]1O)c1ccccc1` (stereo not given in full), for which the “activity change, negative = inhibition” value was 1.61%.

Take `CCCCCn1cc(C(=O)c2cccc3ccccc23)c2ccccc21`: the “activity change, negative = inhibition” value was 2.16%.

As for `CC[C@H](C)[C@H](NC(=O)[C@H]1CCCCN1C)C(=O)N(COC(=O)CC(C)C)[C@H](C[C@@H](OC(C)=O)c1nc(C(=O)N[C@@H](Cc2ccc(O)cc2)C[C@H](C)C(=O)O)cs1)C(C)C`, the activity change, negative = inhibition is 1.44% [at 2.24 µM].

Regarding `C[C@@H](CN1CCC(n2c(=O)[nH]c3cc(Br)ccc32)CC1)NC(=O)[C@@H]1C[C@H]1c1ccccc1`, the “activity change, negative = inhibition” value is -1.95%.

For `C[C@H](Nc1ncnc2nc[nH]c12)c1nc2ccc(F)cc2c(=O)n1-c1ccccc1`, the “activity change, negative = inhibition” value is 4.59%.

For `Oc1ccc2c(c1)C13CCCC[C@H]1[C@@H](C2)N(CC1CCC1)CC3`, the “activity change, negative = inhibition” value is -2.47%.

Regarding `C[C@H]1CC[C@@H]2[C@@H](C)[C@H]3[C@H](C[C@H]4[C@@H]5CC=C6CC(O[C@@H]7O[C@H](CO)[C@@H](O)[C@H](O[C@@H]8O[C@H](CO)[C@@H](O)[C@H](O)[C@H]8O)[C@@H]7O[C@@H]7O[C@@H](C)[C@H](O)[C@@H](O)[C@H]7O)CC[C@]6(C)[C@H]5CC[C@]34C)N2C1` (stereo not given in full), the “activity change, negative = inhibition” value was 1.48% [at 30.2 µM].

For `CN1CCCCC1Cn1cc(C(=O)c2cc([N+](=O)[O-])ccc2I)c2ccccc21` (stereo not given), the “activity change, negative = inhibition” value is -4.1%.

`C=CC(C)(C)c1[nH]c2c(CC=C(C)C)cc(CC=C(C)C)cc2c1C[C@@H]1NC(=O)[C@H](C)NC1=O`: the “activity change, negative = inhibition” value was -0.306%.

With `COc1ccc(C23CCC(=O)C=C2N(C)CC3)cc1OC` (stereo not given), the “activity change, negative = inhibition” value was 2.41%.

Consider `CN(Cc1cccc(-c2ccncc2)c1)C(=O)Oc1ccc(-c2ccc(C(N)=O)cc2)cc1`, for which the “activity change, negative = inhibition” value is 0.809%.

As for `O=C1N[C@@H](Cc2ccccc2)CN2CCCC[C@@H]12`, the “activity change, negative = inhibition” value is -10.6%.

Take `C[C@]12CC[C@H](O)C[C@H]1CC[C@@H]1[C@@H]2[C@H](O)C(=O)[C@]2(C)[C@@H](c3ccc(=O)oc3)CC[C@]12O`: the “activity change, negative = inhibition” value is -8.8%.

Turning to `COC1CC(O[C@H]2CC[C@]3(C)C4CC[C@]5(C)[C@@H](C6=CC(=O)OC6)[C@@H](OC(C)=O)C[C@]5(O)C4CC[C@@H]3C2)OC(C)C1O` (stereo not given in full), the “activity change, negative = inhibition” value was 2.71% [at 57.7 µM].

Regarding `COC1C=CC23c4cc5c(cc4COC2(O)CN(C)C3C1)OCO5` (stereo not given), the “activity change, negative = inhibition” value is -1.15% [at 57.7 µM].

Take `CC(=O)C1CCC2C3CCC4C[C@@H](O)CCC4(C)C3CCC12C` (stereo not given in full): the “activity change, negative = inhibition” value was 4.12%.

Turning to `C=C(C)[C@@H]1[C@H]2OC(=O)[C@H]1[C@]1(O)C[C@H]3O[C@]34C(=O)O[C@H]2[C@]14C`, the “activity change, negative = inhibition” value was -2.15%.

Take `CC(=O)NCCCOc1ccc(C(=O)N2CCC(N3C(=O)CCc4ccccc43)CC2)cc1`: the “activity change, negative = inhibition” value was -2.23%.

Take `CCCCN1[C@@H]2CC[C@H]1CC(OC(c1ccc(F)cc1)c1ccc(F)cc1)C2` (stereo not given in full): the “activity change, negative = inhibition” value was -8.72%.

On to `CN1C(=O)[C@]23CC4C(C)(C)[C@@]5(C[C@@]41CN2CC[C@@]3(C)O)C(=O)Nc1c5ccc2c1OC=CC(C)(C)O2` (stereo not given in full), for which the “activity change, negative = inhibition” value was -4.96% [at 57.7 µM].

As for `CC(=O)O[C@@H]1[C@H]2CC[C@H]3[C@@](C)(O)[C@@H]4C[C@H](O)C(C)(C)[C@@]4(O)[C@H](O)C[C@@]13C[C@@]2(C)O`, the “activity change, negative = inhibition” value was -0.642% [at 57.7 µM].

Regarding `CC(C)C(=O)O[C@H]1[C@@H]2[C@H](C)C(=O)O[C@@H]2C[C@@H](C)[C@@H]2C=CC(=O)[C@]21C`, the “activity change, negative = inhibition” value was 5.07% [at 57.7 µM].

For the compound `COC(=O)C12C(=O)C(C)(O)C(=O)C1(C)C(C)=CC1C34CCC(OC3=O)C(C)(C)C4CCC12C` (stereo not given), the “activity change, negative = inhibition” value is 2.07% [at 57.7 µM].

`C[C@@H]1C[C@@H](O)[C@]2(O)O[C@@H]3C[C@@]4(C=O)C(CC[C@@H]5C4CC[C@]4(C)[C@@H](C6=CC(=O)OC6)CC[C@]54O)C[C@H]3O[C@@H]2O1` (stereo not given in full): the “activity change, negative = inhibition” value is -1.33% [at 57.7 µM].

In the case of `C/C=C(/C)C1C=CC2CC(C)CC(C)C2C1/C(O)=C1\C(=O)NC(CC(C)(O)C(=O)O)C1=O` (stereo not given), the “activity change, negative = inhibition” value is 4.36% [at 57.7 µM].

For `CCN1C[C@]2(COC)CC[C@H](O)[C@@]34C5C[C@@H]6[C@@H](OC)C[C@@](OC(C)=O)(C5[C@@H]6OC(C)=O)[C@H]([C@H](OC)C23)[C@@H]14` (stereo not given in full), the “activity change, negative = inhibition” value is 0.864% [at 57.7 µM].

For `C=CC(C)(C)C12C=C(O)C(=O)N3/C(=C\c4cnc[nH]4)C(=O)NC31N(OC)c1ccccc12` (stereo not given), the “activity change, negative = inhibition” value is -4.14% [at 57.7 µM].

On to `C[C@@H]1CCC2[C@@H](C)C(=O)OC3O[C@@]4(C)CCC1[C@]32OO4` (stereo not given in full), for which the “activity change, negative = inhibition” value was 6.64%.

With `CN1Cc2c(ccc3c2OCO3)[C@@H]2[C@H]1c1cc3c(cc1C[C@@H]2O)OCO3`, the “activity change, negative = inhibition” value was 4.64% [at 57.7 µM].

Consider `C=CC/C=C\C/C=C\CCCCCCCc1cc(O)cc(O)c1`, for which the “activity change, negative = inhibition” value is 1.08% [at 57.7 µM].

For the compound `CC(C)(C)[C@]1(O)C[C@@H]2OC(=O)C[C@@]23C(=O)O[C@@H]2OC(=O)[C@@H](O)[C@]213`, the “activity change, negative = inhibition” value is -3.44% [at 57.7 µM].

Turning to `C=CCN1CCC2(C)c3cc(O)ccc3C[C@H]1[C@H]2C`, the “activity change, negative = inhibition” value is 1.1%.

Consider `CC[C@@H]1C[C@H]2CC[C@H](O2)[C@H](C)C(=O)O[C@@H](C)C[C@@H]2CC[C@@H](O2)[C@@H](C)C(=O)O[C@H](CC)C[C@H]2CC[C@H](O2)[C@H](C)C(=O)O[C@@H](C)C[C@@H]2CC[C@@H](O2)[C@@H](C)C(=O)O1`, for which the “activity change, negative = inhibition” value is -8.45% [at 30.2 µM].

With `O=C(N[C@H]1CN2CCC1CC2)c1cc2cccc(Cl)c2s1`, the “activity change, negative = inhibition” value was -6.41%.

`C[C@@H]1[C@H](O)[C@@H](C)/C=C/C=C/CC/C=C/C=C/C=C/C=C/[C@H](O[C@H]2O[C@@H](C)[C@H](O)[C@@H](N)[C@H]2O)C[C@@H]2O[C@](O)(C[C@@H](O)[C@H](O)CC[C@@H](O)C[C@@H](O)C[C@@H](O)CC(=O)O[C@H]1C)C[C@H](O)[C@H]2C(=O)O`: the “activity change, negative = inhibition” value is 6.29% [at 57.7 µM].

In the case of `CC1=C[C@H]2O[C@@H]3C[C@H]4OC(=O)/C=C/C=C/C(=O)OCC/C(C)=C/C(=O)OC[C@@]2(CC1)[C@]4(C)[C@]31CO1`, the “activity change, negative = inhibition” value is -0.132% [at 57.7 µM].

Consider `C#C[C@]1(O)CC[C@H]2[C@@H]3CC[C@H]4Cc5nc6nc7ccccc7n6cc5C[C@]4(C)[C@H]3CC[C@@]21C`, for which the “activity change, negative = inhibition” value is -0.514%.
